# From paper PMC7862700, “An all-to-all approach to the identification of sequence-specific readers for epigenetic DNA modifications on cytosine”
# Assays:
# Test in all cases: DAPPL (digital affinity profiling via proximity ligation, sequencing); 10 mM Tris-HCl pH 7.5, 50 mM NaCl, 1 mM DTT, 4% glycerol, room temperature, 30 min; GST-TFs on glutathione beads, 16-mer random dsDNA library, 0.1% formaldehyde crosslink after washing; high values mean tight binding
# Conditions in all cases: protein: recombinant; tags: N-terminal GST; dsDNA, one strand shown
# ELK1 = molecular target: T1, ELK1 (Homo sapiens, UniProt P19419 1-428)
# T1 sequence: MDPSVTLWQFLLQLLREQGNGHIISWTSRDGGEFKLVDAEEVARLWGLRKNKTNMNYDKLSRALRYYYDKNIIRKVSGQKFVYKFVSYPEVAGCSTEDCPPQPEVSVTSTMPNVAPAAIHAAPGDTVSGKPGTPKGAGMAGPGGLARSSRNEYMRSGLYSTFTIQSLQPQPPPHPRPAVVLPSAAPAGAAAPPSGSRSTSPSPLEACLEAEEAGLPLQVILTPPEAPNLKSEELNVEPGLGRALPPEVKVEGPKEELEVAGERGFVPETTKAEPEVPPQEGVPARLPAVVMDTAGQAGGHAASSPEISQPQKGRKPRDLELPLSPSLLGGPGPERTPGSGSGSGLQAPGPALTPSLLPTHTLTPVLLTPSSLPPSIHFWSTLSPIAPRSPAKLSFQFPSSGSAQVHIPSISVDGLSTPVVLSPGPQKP
# Procedure, shortened: (§1)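 Binding signal is each hexamer's read frequency for a factor divided by its frequency in the tag-only sample. The factors were GST-fused human transcription factors from yeast, captured on glutathione beads, DNA-barcoded and pooled with that sample. Pools were incubated with 200 nmole of a random double-stranded 16-mer DNA library in Tris/NaCl/DTT/glycerol buffer at room temperature for 30 min, then washed, crosslinked with 0.1% formaldehyde, proximity-ligated with BsaI/T4 ligase (1 h, 37 °C), PCR-amplified and sequenced on an Illumina NextSeq500.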
# GABPA = molecular target: T2, GABPA (Homo sapiens, UniProt Q06546 1-454)
# T2 sequence: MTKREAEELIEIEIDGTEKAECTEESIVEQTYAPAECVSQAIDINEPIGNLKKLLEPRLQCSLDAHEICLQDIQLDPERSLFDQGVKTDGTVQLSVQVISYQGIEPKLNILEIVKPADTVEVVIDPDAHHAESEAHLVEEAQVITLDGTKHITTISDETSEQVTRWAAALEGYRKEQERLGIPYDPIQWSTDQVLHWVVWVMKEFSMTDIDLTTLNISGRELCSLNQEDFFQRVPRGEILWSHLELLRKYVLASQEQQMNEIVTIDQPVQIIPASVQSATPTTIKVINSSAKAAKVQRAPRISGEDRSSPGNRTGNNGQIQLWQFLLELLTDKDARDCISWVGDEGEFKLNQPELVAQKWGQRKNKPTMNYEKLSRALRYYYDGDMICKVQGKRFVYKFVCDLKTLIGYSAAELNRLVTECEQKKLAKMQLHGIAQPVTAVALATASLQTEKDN
# Procedure, shortened: as §1
# ERG = molecular target: T3, ERG (Homo sapiens, UniProt P11308 1-479)
# T3 sequence: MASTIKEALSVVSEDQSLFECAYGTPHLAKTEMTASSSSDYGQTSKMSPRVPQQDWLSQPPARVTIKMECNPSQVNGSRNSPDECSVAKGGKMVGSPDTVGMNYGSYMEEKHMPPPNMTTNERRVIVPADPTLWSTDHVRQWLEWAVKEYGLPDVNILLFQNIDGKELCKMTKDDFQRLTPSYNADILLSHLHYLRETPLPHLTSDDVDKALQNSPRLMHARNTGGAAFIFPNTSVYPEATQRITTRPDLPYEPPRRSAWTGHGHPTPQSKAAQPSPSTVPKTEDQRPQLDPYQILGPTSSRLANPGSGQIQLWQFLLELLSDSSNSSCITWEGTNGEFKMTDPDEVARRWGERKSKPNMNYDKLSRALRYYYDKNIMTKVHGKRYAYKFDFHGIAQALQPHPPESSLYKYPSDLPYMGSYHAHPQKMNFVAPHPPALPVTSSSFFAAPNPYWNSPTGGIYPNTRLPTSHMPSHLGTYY
# Procedure, shortened: as §1
# ELF1 = ELF1 (Homo sapiens, UniProt P32519 1-619)
# Procedure, shortened: as §1
# EHF = molecular target: T4, EHF (Homo sapiens, UniProt Q9NZC4 1-300)
# T4 sequence: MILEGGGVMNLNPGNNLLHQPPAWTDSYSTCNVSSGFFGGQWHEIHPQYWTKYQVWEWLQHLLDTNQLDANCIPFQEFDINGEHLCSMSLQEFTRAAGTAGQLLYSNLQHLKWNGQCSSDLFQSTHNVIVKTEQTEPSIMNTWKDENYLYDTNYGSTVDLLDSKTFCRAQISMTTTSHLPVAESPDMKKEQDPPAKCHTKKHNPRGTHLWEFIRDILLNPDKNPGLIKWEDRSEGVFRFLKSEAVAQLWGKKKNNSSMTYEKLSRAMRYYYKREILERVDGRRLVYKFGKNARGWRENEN
# Procedure, shortened: as §1
# SPIB = SPIB (Homo sapiens, UniProt Q01892 1-262)
# Procedure, shortened: as §1
# FEV = molecular target: T5, FEV (Homo sapiens, UniProt Q99581 1-238)
# T5 sequence: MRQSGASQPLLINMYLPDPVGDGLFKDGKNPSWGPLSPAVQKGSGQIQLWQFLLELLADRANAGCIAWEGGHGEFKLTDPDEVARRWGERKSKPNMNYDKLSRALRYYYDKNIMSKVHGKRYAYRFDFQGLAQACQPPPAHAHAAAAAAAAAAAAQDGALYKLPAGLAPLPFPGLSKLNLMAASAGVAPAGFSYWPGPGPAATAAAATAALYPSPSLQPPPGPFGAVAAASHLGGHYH
# Procedure, shortened: as §1
# ETV5 = ETV5 (Homo sapiens, UniProt P41161 1-510)
# Procedure, shortened: as §1
# ELF4 = ELF4 (Homo sapiens, UniProt Q99607 1-663)
# Procedure, shortened: as §1
# ELK4 = molecular target: T6, ELK4 (Homo sapiens, UniProt P28324-2 1-405)
# T6 sequence: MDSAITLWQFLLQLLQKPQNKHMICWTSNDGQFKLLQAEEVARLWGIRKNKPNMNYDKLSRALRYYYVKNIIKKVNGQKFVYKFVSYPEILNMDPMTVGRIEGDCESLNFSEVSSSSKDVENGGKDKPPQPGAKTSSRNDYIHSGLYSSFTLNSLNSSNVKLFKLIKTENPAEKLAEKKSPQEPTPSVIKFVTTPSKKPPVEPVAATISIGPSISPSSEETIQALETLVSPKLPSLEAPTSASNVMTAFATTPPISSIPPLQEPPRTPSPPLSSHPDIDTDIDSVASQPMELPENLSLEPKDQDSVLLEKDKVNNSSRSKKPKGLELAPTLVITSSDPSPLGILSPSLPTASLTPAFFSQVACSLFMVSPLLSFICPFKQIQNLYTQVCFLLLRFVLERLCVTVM
# Procedure, shortened: as §1
# Chain of ELF4 (Q99607 whole entry): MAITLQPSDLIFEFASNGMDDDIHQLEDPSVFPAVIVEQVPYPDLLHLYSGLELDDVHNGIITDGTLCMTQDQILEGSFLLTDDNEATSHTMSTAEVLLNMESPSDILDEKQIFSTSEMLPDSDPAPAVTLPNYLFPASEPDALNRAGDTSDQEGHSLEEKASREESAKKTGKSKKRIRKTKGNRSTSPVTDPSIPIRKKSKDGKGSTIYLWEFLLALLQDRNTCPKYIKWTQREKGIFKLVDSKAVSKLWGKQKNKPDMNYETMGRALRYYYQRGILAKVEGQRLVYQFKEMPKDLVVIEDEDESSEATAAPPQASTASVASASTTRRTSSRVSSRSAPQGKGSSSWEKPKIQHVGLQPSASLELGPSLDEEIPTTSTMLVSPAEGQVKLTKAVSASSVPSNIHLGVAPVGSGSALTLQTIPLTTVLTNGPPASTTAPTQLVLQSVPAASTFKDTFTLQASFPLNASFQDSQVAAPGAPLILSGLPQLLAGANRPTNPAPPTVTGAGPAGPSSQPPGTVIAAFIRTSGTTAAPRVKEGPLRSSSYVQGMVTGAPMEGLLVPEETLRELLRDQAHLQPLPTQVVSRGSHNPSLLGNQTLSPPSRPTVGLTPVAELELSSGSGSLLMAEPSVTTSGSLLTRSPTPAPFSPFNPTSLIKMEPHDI
# Chain of ETV5 (P41161 whole entry): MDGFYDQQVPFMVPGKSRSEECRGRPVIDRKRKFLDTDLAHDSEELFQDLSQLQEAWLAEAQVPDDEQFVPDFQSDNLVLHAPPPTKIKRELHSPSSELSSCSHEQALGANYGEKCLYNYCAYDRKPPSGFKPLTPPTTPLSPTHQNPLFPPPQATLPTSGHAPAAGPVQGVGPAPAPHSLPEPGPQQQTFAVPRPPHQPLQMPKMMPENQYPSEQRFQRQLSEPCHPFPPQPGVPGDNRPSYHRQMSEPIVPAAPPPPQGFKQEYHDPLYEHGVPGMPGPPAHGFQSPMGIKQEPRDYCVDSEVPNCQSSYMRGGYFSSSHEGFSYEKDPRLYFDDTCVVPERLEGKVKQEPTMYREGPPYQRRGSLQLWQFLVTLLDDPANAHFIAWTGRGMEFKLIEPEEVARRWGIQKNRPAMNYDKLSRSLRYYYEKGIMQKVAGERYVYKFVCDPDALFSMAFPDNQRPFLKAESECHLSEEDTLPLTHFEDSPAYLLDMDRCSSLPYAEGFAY
# Chain of SPIB (Q01892 whole entry): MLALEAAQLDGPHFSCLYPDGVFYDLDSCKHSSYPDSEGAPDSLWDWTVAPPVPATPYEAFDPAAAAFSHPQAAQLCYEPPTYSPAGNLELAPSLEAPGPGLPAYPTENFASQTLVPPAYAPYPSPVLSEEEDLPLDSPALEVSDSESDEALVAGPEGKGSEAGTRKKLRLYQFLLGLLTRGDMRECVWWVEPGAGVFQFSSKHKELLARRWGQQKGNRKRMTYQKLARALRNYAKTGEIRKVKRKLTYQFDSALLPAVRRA
# Chain of ELF1 (P32519 whole entry): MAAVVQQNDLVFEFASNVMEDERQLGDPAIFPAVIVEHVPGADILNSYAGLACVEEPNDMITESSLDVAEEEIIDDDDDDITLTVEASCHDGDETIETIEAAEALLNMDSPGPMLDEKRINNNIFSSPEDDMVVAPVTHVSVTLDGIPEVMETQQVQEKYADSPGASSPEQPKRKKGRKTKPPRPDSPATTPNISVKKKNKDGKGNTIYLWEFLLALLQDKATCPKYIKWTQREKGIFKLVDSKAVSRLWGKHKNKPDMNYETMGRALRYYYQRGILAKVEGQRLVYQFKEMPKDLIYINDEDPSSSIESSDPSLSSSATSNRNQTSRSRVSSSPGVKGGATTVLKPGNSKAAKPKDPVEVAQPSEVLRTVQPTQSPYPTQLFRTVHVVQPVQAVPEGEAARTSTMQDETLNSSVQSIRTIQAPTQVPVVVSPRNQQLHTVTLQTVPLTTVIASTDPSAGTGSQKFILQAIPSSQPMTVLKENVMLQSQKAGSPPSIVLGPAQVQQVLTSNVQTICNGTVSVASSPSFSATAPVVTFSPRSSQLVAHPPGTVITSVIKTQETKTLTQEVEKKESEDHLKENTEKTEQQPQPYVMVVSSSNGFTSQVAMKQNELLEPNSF
sequence,measurement,setting,value
CCCAAA,binding signal,ELK1,"1.15 fold enrichment (6-mer frequency, TF over GST control)"
same,binding signal,GABPA,"1.17 fold enrichment (6-mer frequency, TF over GST control)"
same,binding signal,ERG,"1.13 fold enrichment (6-mer frequency, TF over GST control)"
same,binding signal,ELF1,"1.18 fold enrichment (6-mer frequency, TF over GST control)"
same,binding signal,EHF,"1.12 fold enrichment (6-mer frequency, TF over GST control)"
same,binding signal,SPIB,"1.14 fold enrichment (6-mer frequency, TF over GST control)"
same,binding signal,FEV,"1.08 fold enrichment (6-mer frequency, TF over GST control)"
same,binding signal,ETV5,"1.07 fold enrichment (6-mer frequency, TF over GST control)"
same,binding signal,ELF4,"1.17 fold enrichment (6-mer frequency, TF over GST control)"
same,binding signal,ELK4,"1.06 fold enrichment (6-mer frequency, TF over GST control)"
